# Measured values as given in PubChem BioAssay AID1347426 (Functional Genomics Laboratory (NCATS/FGL), 2020).
# Out of some 31,000 sequences screened, about 1,400 (4.5%) were called active. Only a selection was taken, and actives are over-represented in it overall. Unmarked numbers belong to inactive results.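 How the source made its calls: active means median seed-adjusted z-score above 1 or below -1; inactive means the rest.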
# Assay: Novel Modifiers of Survival Motor Neuron (SMN) Protein: Gene Identification via Genome-wide siRNA Screen;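 further: luminescence tracks full-length SMN protein made from the SMN2 reporter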
# Details: HEK293T SMN2-luciferase reporter, siRNA knockdown, 72 h; actives lie on both sides
# Procedure, shortened: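 siRNA screen, 10418 genes ×3 siRNAs; 1 pmol/well, lipid reverse transfection into HEK293T SMN2-luc reporter line. 72 h, 37 °C, 5% CO2; ONE-Glo readout. Data: neg-ctrl normalized, log10, MAD; hit = MAD >1.0 or < -1.0.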
row,Sequence,median seed-adjusted z-score
1,GCAGUGUACCCGUCAUUAUTT against SEMA4B,0.185
2,UCAUCUUAAAGGACCGAUATT against SEC11B,1.04 (active)
3,CAGUCCCUAUUUCAAAAUATT against PDE6G,0.0109
4,GGACGACUUCUUUAAGUCATT against PGD,-1.55 (active)
5,CUUCCACCCGAGUACCUUUTT against HDAC10,-0.165
6,GGGAGAUCCUAGAACAAGATT against TAOK1,-0.0533
7,GCUUCGUGAGCUUUGAUAATT against BRUNOL5,0.333
8,GACCAUUCGUACUCCUUGUTT against THAP11,-1.36 (active)
9,AGGUGAAACUUCGAAGACATT against TRPM3,-0.633
10,GGGUCUUCGUCAUGCUCUATT against GPR142,-0.0636
11,GGAGAAGAAUGAGCAACUUTT against ADAM19,0.0996
12,ACCGAGACCUCAAACCUGATT against PSKH1,-2.03 (active)
13,GACCGACUGCAGAACAAUATT against PDE6B,-0.336
14,GGACAGGAAGAUACAAGAATT against GPR113,-0.434
15,GCAGAGCGGGUUAAAAUGATT against DNAJC2,-0.0357
16,GGAUGUCCAGAGGCACUAATT against POLA2,-0.114
17,CCCUCGAGCAUGUUCCAAATT against PRPF6,-1.06 (active)
18,CUAAGGAAGUAGUUGAUUATT against HADHB,-0.188
19,CGAGCCACCGAGAAGAUAATT against ATAD3A,-0.283
20,GGAAGAUCAUAGAAGUUGATT against SLC1A1,0.0967
21,GGAUAUUGCGUUUGGAACATT against TDP1,-0.352
22,GCAUUUGGAUGGAUCAUGUTT against CD163,0.021

row,Sequence,median seed-adjusted z-score
1,GAAGCAGUGCCAAUGAACATT against TCEB2,1.28 (active)
2,AGGAGAUUCUGAACAGGCUTT against GPR26,-1.33 (active)
3,GUGUCUCCAUAGUACGAGATT against ELP3,0.321
4,GAUAGUGACAGGUUAAUGATT against TIGD6,-0.443
5,AGCACAUCUCGGUCCUCCATT against MAPK8IP2,0.284
6,GGUCCAAAGGGAUCAGGAATT against EMR2,0.0569
7,CCUGAAAUCAUAGAGUUAATT against KCNMA1,0
8,CCUCAGAACCGGCAAGAAATT against TNFAIP1,0.0766
9,GCUCCGAAGUGGUGAUCAATT against CHRM1,1.1 (active)
10,ACUUCUACAUCAACGACAATT against ALDH4A1,0.0362
11,GGAUGGUAGUGUCUGACUUTT against MGLL,0.288
12,CCUCAGAUCUGAUGUCCAATT against VPS4A,0
13,CCAACGACGUGGUGCAGAATT against CLDN14,-0.456
14,GAGCUGAAGUCCUUAGAUATT against EIF2B3,-0.271
15,CAUCUUGAAGUCUUAUUAATT against MYOCD,-0.121
16,GAUCGUUGCAAAGUUCUUATT against CPSF6,-2.38 (active)
17,GGAUUAAAGAGAAGAUCUATT against ERH,-1.25 (active)
18,GGUUAAUAUUGCGAAAGUATT against TXNDC1,0.458
19,GCUCAACAGUCCCUAGUUATT against RSC1A1,0.438
20,GCCUACAAGCAGAUUCAAATT against PTRH2,0.0467
21,GGCUUCUUGUCCAACCCUATT against CILP,0.0436
22,CUCUGUGAAUGGUGCCGAATT against FAM57A,0.0434

row,Sequence,median seed-adjusted z-score
1,CCAACAGGAGAGUACGUGATT against STRADA,0.415
2,GCAUGAGGUUCACCACCAATT against FIBCD1,-0.0249
3,CGAGUAUGGUUUCCGCAAATT against UHMK1,-0.269
4,AGAUGUACCUAUGUCAAGATT against OVOL1,-0.0414
5,CCAACGAACUCCUUACUUATT against SCP2,0.413
6,CAACGGCAACGGAGAGGAUTT against SLC24A6,-0.792
7,GAACAGAUCCGGAAGAAGATT against NR1H2,0.069
8,GCAUCGCUGUUACCCAUCUTT against CCRN4L,-0.572
9,CCACAUGCUUCAAACAUCATT against TOR1A,-0.231
10,GCAAGGAAGAAAUUUGUGATT against ERCC1,-0.566
11,AGCUACUAGUGGAGCAGAATT against BAT1,-1.49 (active)
12,CCAUGUCUUUCUAUCGCAATT against PLD2,-0.743
13,GAGCAGAUCGAGAUCAAAATT against EVI5L,0.0497
14,CAGAUGCAGCACUCACUUUTT against MMP17,-0.653
15,GCCUACUGGUCAUUGAUCATT against GNMT,0.0261
16,GAUUCUAGGAUAAGCACUATT against KLK8,0.736
17,GGAUAUCGCACUUCACUCATT against ELL,-0.497
18,GACUCUUCUGACUAACAUATT against DACH1,0.562
19,GGACCGUGUUCUUUACGUATT against NDUFAB1,-0.282
20,CUACCAGCCCUACACCAUUTT against CCL1,0.537
21,GCAAGCAGGUUAUCAACGATT against FLII,-0.353
22,CCCAAUAACUCUGUCGAUATT against ATP11C,0.102

row,Sequence,median seed-adjusted z-score
1,GGAUCCCGCUGCACAAGUUTT against CTSD,-0.282
2,GACUGAAUGUUUAUACAGUTT against OSBPL1A,0.0845
3,UGGUGUCAGUGGAUCGCUATT against GPR101,-0.265
4,CUGUCAAUGUUAUUACUCUTT against TSG101,1.48 (active)
5,CAUCCAUUUGUCUUGCAAATT against GTF2F2,-1.14 (active)
6,GGAGAAAGAAUGACGAGAATT against TGFBR2,0.8
7,ACAAUGAACUGGAUCAACATT against TBX20,0.00303
8,GAAUAUCGGCAGAGAGAUATT against RNF12,0.29
9,GGCAUUACCGUGUAUAACATT against CHST10,0.115
10,GGACCAAGAUGAUCAGAAATT against SAFB,-0.954
11,CAAGGAGUUUUACCCAGUATT against CYP4Z1,-0.139
12,AGCUCUUAUUAGCUGCAUATT against MS4A7,0.0794
13,CAUUCGACAUAGAAGAGUUTT against ZNF551,-0.171
14,GGUUAUCGACGACAGCAGATT against AGAP3,0.554
15,GACCUGAUGUGGAAGCAGATT against QDPR,-0.734
16,GAAUAGAGGAUAUCCUUGATT against KYNU,0.00735
17,GAAUGAUGAUGCAUGCCUUTT against MS4A10,-0.24
18,GUACCGAGAGAAUAACAAATT against SYP,-0.0289
19,GGAGAUUGUUUCACGGAAATT against TBC1D23,0.0932
20,AAGACGAACUUGAGCUGGATT against MAPK8IP1,0.576
21,CGGACAUUCGUGCAAAGAATT against PRPF6,-1.06 (active)
22,CAGGUGCUUCGUUUCCUGATT against ARHGAP1,-1.14 (active)

row,Sequence,median seed-adjusted z-score
1,GGAUGAUAUCAACUGCUAUTT against ACVR2A,-0.22
2,AGAAGAUCCGAAAGAAAUATT against GABARAP,0.418
3,GAGUUCUACUUGUCCAAUUTT against ZDHHC20,-0.936
4,GGUGGUGAAUGAAGGUUCATT against HINT1,0.873
5,ACCUAGAAGUGAACUGUGATT against GP1BA,0.0803
6,CAAUAAGACUGAGUUAUUATT against ETNK1,0.299
7,CCACUGAAUAUGUGCAGAATT against FBP2,0
8,AGAUCAACCCAGAUAACUATT against INCENP,-0.339
9,CAGCAGAACGUGUACGAGATT against ZBTB7A,-0.344
10,ACGCAGAUUUCUACAGAAATT against COX6C,-0.0449
11,GCCCUGGGUGGAUACUUGATT against PIM3,-1.01 (active)
12,GCAGGAGUUUGUUUAAUGATT against UGT1A10,0.286
13,GCCGAGUCAGUAUCUAUGATT against STARD13,-0.0337
14,GGCUAUGCAGGUCCACUGUTT against DDR1,-0.166
15,GUGAUACUGUCAAAGGUCATT against ATF2,0.424
16,CCUACAGCAGUGUCUAUGATT against EIF3C,0.56
17,CUCUCUAUAUUGAAACCAATT against CHN1,2.1e-05
18,CCGUUAGACCAGAACGGAATT against MGA,0.0136
19,GGCUUUUUAGAUUUCGAAATT against TIGD7,-0.116
20,CUGGAAUGGUUGUCUGGUATT against SERTAD1,0.376
